Measurements taken from PubChem BioAssay (Tox21).
Inconclusive results are not listed. Activity calls are given as the source filed them. Unless noted, calls follow the shape of the dose curve; as a rule, active = well fitted curve in the direction sought with a large enough effect in the repeat runs; inconclusive = weak or mixed curves; inactive = no such curve, though single readings can be large; an effect the other way counts as inactive or inconclusive.

Columns and labels:
[1] = qHTS RealTime-Glo MT Cell Viability Assay in HEK293 cells - 0 hour (AID 1224880); also: nearly all actives have a fitted effect of over 45% in size; also: potency is read from the fitted curve at half-maximal effect; as to activity change, negative = cytotoxicity: top concentration of the series differs between compounds
Method in brief: (§1)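 Tox21 screen in HEK293 using RealTime-Glo MT chemistry, with cells and reagent co-dispensed. Luminescence proportional to viable cell number was captured at intervals during 40 h compound exposure at 37 C.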

[2] = A CellTox Green Cytotoxicity Assay to monitor cytotoxicity in HEK293 cells - 32 hour (AID 1224881); also: nearly all actives have a fitted effect of over 40% in size
Method in brief: (§2)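 Seeding of HEK293 cells together with cytotoxicity dye preceded a 5 h incubation at 37 C/5% CO2. Test compounds in DMSO were then added and fluorescence monitored across 40 h.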

[3] = A CellTox Green Cytotoxicity Assay to monitor cytotoxicity in HepG2 cells - 0 hour (AID 1224882); also: nearly all actives have a fitted effect of over 35% in size
Method in brief: (§3)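 Nonlytic assay: viable cells exclude the dye, so fluorescence scales with cell death. HepG2 at 600 cells/well, compounds added after 5 h, signal read across 40 h.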

[4] = A CellTox Green Cytotoxicity Assay to monitor cytotoxicity in HepG2 cells - 32 hour (AID 1224883); also: nearly all actives have a fitted effect of over 50% in size
Method in brief: as §3

[5] = A CellTox Green Cytotoxicity Assay to monitor cytotoxicity in HEK293 cells - 8 hour (AID 1224884); also: nearly all actives have a fitted effect of over 35% in size
Method in brief: as §2

[6] = qHTS RealTime-Glo MT Cell Viability Assay in HepG2 cells - 16 hour (AID 1224885); also: nearly all actives have a fitted effect of over 50% in size
Method in brief: (§4)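 HepG2 suspension premixed with RealTime-Glo reagents is plated at 600 cells per well and left 5 h at 37 C/5% CO2. Compounds in DMSO then go in, and bioluminescence reflecting viable cell number is recorded over 40 h.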

[7] = qHTS RealTime-Glo MT Cell Viability Assay in HEK293 cells - 24 hour (AID 1224886); also: top concentration of the series differs between compounds; nearly all actives have a fitted effect of over 50% in size
Method in brief: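 Reads taken at 0, 8, 16, 24, 32 and 40 h from the same wells. HEK293 cells (600/well) carried RealTime-Glo reagents from seeding, with compound added after a 5 h settle at 37 C.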

[8] = qHTS RealTime-Glo MT Cell Viability Assay in HEK293 cells - 8 hour (AID 1224887); also: top concentration of the series differs between compounds; nearly all actives have a fitted effect of over 50% in size
Method in brief: as §1

[9] = A CellTox Green Cytotoxicity Assay to monitor cytotoxicity in HEK293 cells - 16 hour (AID 1224888); also: nearly all actives have a fitted effect of over 35% in size
Method in brief: as §2

[10] = qHTS RealTime-Glo MT Cell Viability Assay in HepG2 cells - 0 hour (AID 1224889); also: nearly all actives have a fitted effect of over 50% in size; also: potency is read from the fitted curve at half-maximal effect
Method in brief: as §4

[11] = A CellTox Green Cytotoxicity Assay to monitor cytotoxicity in HepG2 cells - 8 hour (AID 1224890); also: nearly all actives have a fitted effect of over 45% in size
Method in brief: as §3

[12] = qHTS assay to identify small molecule antagonists of the estrogen receptor alpha (ER-alpha) signaling pathway using the BG1 cell line in the presence of 0.1 nM 17-beta-estradiol - cell viability counter screen (AID 1259241); also: nearly all actives have a fitted effect of over 40% in size
Method in brief: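 Measures cytotoxicity alongside the ER-alpha antagonist readout: VM7Luc4E2 cells, charcoal-stripped serum, 0.1 nM 17beta-estradiol final, 22 hr compound incubation at 37C, CellTiter-Fluor fluorescence.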

[13] = qHTS assay to identify small molecule antagonists of the androgen receptor (AR) signaling pathway using the MDA cell line in the presence of 0.5 nM R1881 - cell viability counter screen (AID 1259242); also: nearly all actives have a fitted effect of over 45% in size
Method in brief: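 R1881 at 0.5 nM final stimulated MDA-kb2 cells during 16 hr compound treatment at 37C. Cytotoxicity read: CellTiter-Fluor fluorescence after 30 min.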

[14] = molecular target: Estrogen receptor (Homo sapiens) (UniProt P03372); experiment: qHTS assay to identify small molecule antagonists of the estrogen receptor alpha (ER-alpha) signaling pathway using the BG1 cell line in the presence of 0.1 nM 17-beta-estradiol (AID 1259244); also: nearly all actives have a fitted effect of over 50% in size
Sequence of Estrogen receptor (Homo sapiens) (P03372 whole entry, looked up): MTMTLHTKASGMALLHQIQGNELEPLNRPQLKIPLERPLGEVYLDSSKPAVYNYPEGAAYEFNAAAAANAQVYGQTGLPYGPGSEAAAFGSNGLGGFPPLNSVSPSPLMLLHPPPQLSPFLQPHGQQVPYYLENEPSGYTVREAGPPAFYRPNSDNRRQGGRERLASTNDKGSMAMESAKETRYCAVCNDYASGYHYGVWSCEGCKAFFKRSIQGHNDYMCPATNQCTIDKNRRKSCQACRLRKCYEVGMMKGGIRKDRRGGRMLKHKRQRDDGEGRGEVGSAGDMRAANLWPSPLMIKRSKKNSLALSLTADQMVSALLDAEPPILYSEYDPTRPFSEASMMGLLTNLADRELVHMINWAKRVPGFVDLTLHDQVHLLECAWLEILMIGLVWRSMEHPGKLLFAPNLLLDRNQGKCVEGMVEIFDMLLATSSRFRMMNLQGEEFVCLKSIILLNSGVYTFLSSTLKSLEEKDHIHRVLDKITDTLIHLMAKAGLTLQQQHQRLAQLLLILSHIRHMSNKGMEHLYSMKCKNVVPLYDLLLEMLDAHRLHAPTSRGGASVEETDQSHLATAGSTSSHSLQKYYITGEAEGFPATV
Method in brief: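 VM7Luc4E2; 4xERE-luciferase; 0.1 nM E2 final; 22 h co-incubation, 37C; ONE-Glo luminescence after 30 min at room temperature.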

[15] = qHTS assay to identify small molecule HDAC inhibitors (AID 1259364);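 also: wild-type HCT-116 cells with endogenous class I/II HDAC activity; top concentration of the series differs between compounds; nearly all actives have a fitted effect of over 45% in size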
Method in brief: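 Relative class I and II HDAC activity is taken from the luminogenic signal in HCT-116 cells, with compound exposure 2 hr and reagent development 30 min at room temperature.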

[16] = qHTS assay to identify small molecule HDAC inhibitors - cell viability counter screen (AID 1259365)
Method in brief: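 Following a 2hr exposure of overnight-plated wild-type HCT-116 cells to DMSO-delivered compounds, CellTiter-Glo was added and luminescence recorded after 30min at room temperature.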

[17] = qHTS assay to identify small molecule agonists of the sonic hedgehog signaling (Shh) pathway - cell viability counter screen (AID 1259366); also: nearly all actives have a fitted effect of over 50% in size
Method in brief: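 After a 4hr attachment at 37C, NIH/3T3 cells bearing an integrated Gli1-driven luciferase reporter were dosed with compounds. Treatment lasted 24hr, with the final hour including CellTiter-Fluor for a fluorescence viability measurement.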

[18] = qHTS assay to identify small molecule antagonists of the sonic hedgehog signaling (Shh) pathway - cell viability counter screen (AID 1259367); also: nearly all actives have a fitted effect of over 55% in size
Method in brief: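 NIH/3T3-derived Gli1-Luc reporter cells (2,000 per well) rested 4 hr at 37 C, then received DMSO compounds plus conditioned medium. After 23 hr of treatment, CellTiter-Fluor was added for 1 hr at 37C and fluorescence read.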

[19] = qHTS assay to identify small molecule phospholipidosis (PLD) inducers (AID 1259344; active = well fitted curve in the direction sought with a large enough effect; an effect the other way counts as inactive or inconclusive)
Method in brief: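 HepG2 cells on collagen I, attached 4 h at 37 C, were co-treated with compound and LipidTOX Red dye for 24 h at 37 C, then fixed with paraformaldehyde plus Hoechst 33342 and imaged by high-content microscopy for phospholipid accumulation.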

[20] = molecular target: Androgen receptor (Homo sapiens) (UniProt P10275); experiment: qHTS assay to identify small molecule antagonists of the androgen receptor (AR) signaling pathway using the MDA cell line in the presence of 0.5 nM R1881 (AID 1259243); also: nearly all actives have a fitted effect of over 50% in size
Sequence of Androgen receptor (Homo sapiens) (P10275 whole entry, looked up): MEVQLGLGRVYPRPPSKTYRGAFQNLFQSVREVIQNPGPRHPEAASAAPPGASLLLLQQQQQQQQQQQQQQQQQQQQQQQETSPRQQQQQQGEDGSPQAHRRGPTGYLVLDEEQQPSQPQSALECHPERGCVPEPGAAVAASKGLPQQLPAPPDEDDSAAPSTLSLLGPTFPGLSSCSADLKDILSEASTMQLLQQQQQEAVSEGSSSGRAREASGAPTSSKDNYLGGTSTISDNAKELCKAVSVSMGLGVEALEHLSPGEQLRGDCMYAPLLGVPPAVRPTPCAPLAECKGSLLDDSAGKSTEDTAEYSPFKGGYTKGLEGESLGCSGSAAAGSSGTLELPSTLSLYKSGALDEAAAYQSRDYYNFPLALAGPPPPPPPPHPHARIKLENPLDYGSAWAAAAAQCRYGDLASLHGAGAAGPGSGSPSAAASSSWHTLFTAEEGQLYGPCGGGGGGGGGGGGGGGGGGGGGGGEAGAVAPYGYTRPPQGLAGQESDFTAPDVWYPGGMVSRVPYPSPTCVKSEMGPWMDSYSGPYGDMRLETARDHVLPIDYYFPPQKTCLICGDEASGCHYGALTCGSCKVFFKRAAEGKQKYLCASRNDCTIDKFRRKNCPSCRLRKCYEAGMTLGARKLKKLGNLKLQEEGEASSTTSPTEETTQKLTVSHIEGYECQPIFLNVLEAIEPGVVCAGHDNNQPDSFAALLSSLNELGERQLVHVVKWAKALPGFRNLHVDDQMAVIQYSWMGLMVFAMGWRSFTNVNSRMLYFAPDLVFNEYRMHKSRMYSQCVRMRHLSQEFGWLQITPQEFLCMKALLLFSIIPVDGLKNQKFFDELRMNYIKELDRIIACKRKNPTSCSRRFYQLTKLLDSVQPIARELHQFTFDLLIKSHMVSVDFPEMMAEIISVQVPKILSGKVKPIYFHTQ
Method in brief: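 We exposed MDA-kb2 cells to compounds under 0.5 nM R1881 stimulation for 16 hr at 37C and quantified MMTV-driven luciferase by luminescence.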
% is scaled to controls: 0 for no effect and ±100 for the full control effect.

N#CCCCC(C#N)CCC#N (centres undefined)
inactive: Potency [1] | Potency [2] | Potency [3] | Potency [4] | Potency [5] | outcome [6] | Potency [7] | Potency [8] | Potency [9] | Potency [10] | Potency [11] | Potency [12] | Potency [13] | Potency [14] | Potency [15] | outcome [16] | Potency [17] | Potency [18]

CC(C)(C(=O)O)c1ccc(C(O)CCCN2CCC(C(O)(c3ccccc3)c3ccccc3)CC2)cc1 (centres undefined)
inactive: Potency [1] | Potency [2] | Potency [3] | Potency [4] | Potency [5] | outcome [6] | Potency [7] | Potency [8] | Potency [9] | Potency [10] | Potency [11] | Potency [12] | Potency [13] | Potency [14] | Potency [19] | Potency [15] | outcome [16] | Potency [17] | Potency [18]

Cc1ccc(S(=O)(=O)NC(=O)NC2CCCC2)cc1
inactive: Potency [1] | Potency [2] | Potency [3] | Potency [4] | Potency [5] | outcome [6] | Potency [7] | Potency [8] | Potency [9] | Potency [10] | Potency [11] | Potency [12] | Potency [13] | Potency [19] | Potency [15] | outcome [16] | Potency [17] | Potency [18]

CCc1cnc(C(=O)O)c(C(=O)O)c1
inactive: Potency [1] | Potency [2] | Potency [3] | Potency [4] | Potency [5] | outcome [6] | Potency [7] | Potency [8] | Potency [9] | Potency [10] | Potency [11] | Potency [12] | Potency [13] | Potency [14] | Potency [15] | outcome [16] | Potency [17] | Potency [18]

Cc1ccc(Cl)c(OCC(O)CNC(C)(C)C)c1 (centres undefined)
inactive: Potency [1] | Potency [2] | Potency [3] | Potency [4] | Potency [5] | outcome [6] | Potency [7] | Potency [8] | Potency [9] | Potency [10] | Potency [11] | Potency [12] | Potency [13] | Potency [14] | Potency [15] | outcome [16] | Potency [17] | Potency [18]

C=CC(C)(O)CC/C=C(/C)CCC=C(C)C (centres undefined)
inactive: Potency [1] | Potency [2] | Potency [3] | Potency [4] | Potency [5] | outcome [6] | Potency [7] | Potency [8] | Potency [9] | Potency [10] | Potency [11] | Potency [12] | Potency [13] | Potency [15] | outcome [16] | Potency [17] | Potency [18]

CCCCCCCCCCCCSCCOCCO
inactive: Potency [1] | Potency [2] | Potency [3] | Potency [4] | Potency [5] | outcome [6] | Potency [7] | Potency [8] | Potency [9] | Potency [10] | Potency [11] | Potency [12] | Potency [13] | Potency [14] | Potency [19] | Potency [15] | outcome [16] | Potency [17] | Potency [18]

CCCCCCCCC(=O)OCC(C)OC(=O)CCCCCCCC (centres undefined)
inactive: Potency [1] | Potency [2] | Potency [3] | Potency [4] | Potency [5] | outcome [6] | Potency [7] | Potency [8] | Potency [9] | Potency [10] | Potency [11] | Potency [12] | Potency [13] | Potency [15] | outcome [16] | Potency [17] | Potency [18]

Cc1cc(SC2=C(O)C[C@@](CCc3ccc(N)cc3)(C(C)C)OC2=O)c(C(C)(C)C)cc1CO
active: Potency [1] 11 µM | Potency [10] 19.5 µM
inactive: Potency [2] | Potency [3] | Potency [4] | Potency [5] | outcome [6] | Potency [7] | Potency [8] | Potency [9] | Potency [11] | Potency [12] | Potency [13] | Potency [20] | Potency [15] | outcome [16] | Potency [17] | Potency [18]

CC(C)(C)N
inactive: Potency [1] | Potency [2] | Potency [3] | Potency [4] | Potency [5] | outcome [6] | Potency [7] | Potency [8] | Potency [9] | Potency [10] | Potency [11] | Potency [12] | Potency [13] | Potency [15] | outcome [16] | Potency [17] | Potency [18]

COC=O
inactive: activity change, negative = cytotoxicity [1] -6.16% [at 6.97 µM] | cytotoxicity increase [2] -12.1% [at 6.97 µM] | cytotoxicity [3] 0.137% [at 6.97 µM] | cytotoxicity increase [4] -4.32% [at 6.97 µM] | cytotoxicity increase [5] -11.8% [at 6.97 µM] | activity change, negative = cytotoxic [6] 5.42% [at 6.97 µM] | activity change, negative = cytotoxicity [7] 14.1% [at 6.97 µM] | activity change, negative = cytotoxicity [8] 3.22% [at 6.97 µM] | activity change [9] -10.1% [at 6.97 µM, hits give high values] | activity change, negative = cytotoxicity [10] -11.5% [at 6.97 µM] | cytotoxicity increase [11] -0.393% [at 6.97 µM] | activity change, negative = cytotoxicity [12] 7.16% [at 8.39 µM] | viability change, negative = cytotoxic [13] 2.17% [at 8.39 µM] | activity change, negative = inhibition [14] -1.73% [at 8.39 µM] | activity change, negative = inhibition [15] 0.883% [at 8.39 µM] | activity change, negative = cytotoxicity [16] -4.91% [at 8.39 µM] | viability change, negative = cytotoxic [18] 5.98% [at 8.39 µM]

CCCCCCCCCCCCCCCCCCCl
inactive: activity change, negative = cytotoxicity [1] 8.32% [at 6.97 µM] | cytotoxicity increase [2] 3.09% [at 6.97 µM] | cytotoxicity [3] 0.682% [at 6.97 µM] | cytotoxicity increase [4] -12.9% [at 6.97 µM] | cytotoxicity increase [5] 13.7% [at 6.97 µM] | activity change, negative = cytotoxic [6] -0.256% [at 6.97 µM] | activity change, negative = cytotoxicity [7] 2.37% [at 6.97 µM] | activity change, negative = cytotoxicity [8] 0.0634% [at 6.97 µM] | activity change [9] 11.7% [at 6.97 µM, hits give high values] | activity change, negative = cytotoxicity [10] 4.46% [at 6.97 µM] | cytotoxicity increase [11] 0.0897% [at 6.97 µM] | activity change, negative = cytotoxicity [12] 5.01% [at 8.39 µM] | viability change, negative = cytotoxic [13] 5.37% [at 8.39 µM] | activity change, negative = inhibition [15] 2.06% [at 8.39 µM] | activity change, negative = cytotoxicity [16] 1.46% [at 8.39 µM] | viability change, negative = cytotoxic [17] 3.36% [at 8.39 µM] | viability change, negative = cytotoxic [18] 0.635% [at 8.39 µM]

CC1(C)[C@@H]2CC[C@]3(C2)[C@@H]1C(=O)CCC3(C)C
inactive: Potency [1] | Potency [2] | Potency [3] | Potency [4] | Potency [5] | outcome [6] | Potency [7] | Potency [8] | Potency [9] | Potency [10] | Potency [11] | Potency [12] | Potency [13] | Potency [20] | Potency [15] | outcome [16] | Potency [17] | Potency [18]

CC(=O)OCC(=O)[C@@]1(O)CC[C@H]2[C@@H]3CCC4=CC(=O)C=C[C@]4(C)[C@@]3(F)[C@@H](O)C[C@@]21C
inactive: Potency [2] | Potency [3] | Potency [4] | Potency [5] | outcome [6] | Potency [7] | Potency [8] | Potency [9] | Potency [11] | Potency [12] | Potency [13] | Potency [19] | Potency [15] | outcome [16] | Potency [17] | Potency [18]
active: Potency [1] 7.56 µM | Potency [10] 3.01 µM
